# Measured values reported in PubChem BioAssay.
# Calls of active or inactive are those of the source. No rule for the calls is given here.
# Molecular target: Pantothenate synthetase (Mycobacterium tuberculosis (strain ATCC 25618 / H37Rv)) (UniProt P9WIL5)
# Test: Recombinant Mtb pantothenate synthetase (PanC) inhibitors, coupled enzyme, confirmatory (AID 375);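 also: 0% = full reaction with vehicle and 100% = no enzyme background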
# Details: coupled enzyme assay; at 10 µM, stronger effect = higher value
# Pantothenate synthetase (Mycobacterium tuberculosis (strain ATCC 25618 / H37Rv)), sequence (P9WIL5 whole entry, looked up): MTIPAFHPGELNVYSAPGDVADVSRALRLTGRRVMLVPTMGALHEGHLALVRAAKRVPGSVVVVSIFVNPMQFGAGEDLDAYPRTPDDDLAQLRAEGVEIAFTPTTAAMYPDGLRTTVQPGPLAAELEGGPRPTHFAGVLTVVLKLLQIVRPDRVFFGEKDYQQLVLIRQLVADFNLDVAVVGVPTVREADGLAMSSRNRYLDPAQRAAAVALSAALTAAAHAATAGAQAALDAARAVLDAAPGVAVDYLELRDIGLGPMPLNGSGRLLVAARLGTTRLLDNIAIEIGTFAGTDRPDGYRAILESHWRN
row,Structure (SMILES),inhibition
1,COc1cc2c(cc1OC)C(c1ccc(C)o1)CC(=O)N2 (centres undefined),3% (inactive)
2,CC1CC(C)CN(CCCNC(=O)COc2cc(=O)n(C)c3ccccc23)C1 (centres undefined),0% (inactive)
3,CCN(CC)C(=O)C1CCCN(c2ncnc3c2cnn3-c2ccc(Cl)cc2)C1 (centres undefined),4% (inactive)
4,CC(C)OC(=O)CSc1nnnn1-c1ccc2c(c1)OCCO2,2% (inactive)
5,O=C(CN(CCc1ccccc1)C(=O)CNS(=O)(=O)c1ccccc1)NCC1CCCO1 (centres undefined),0% (inactive)
6,COc1ccc(CSCCN)cc1Cl,0% (inactive)
7,O=C(NCc1ccco1)C1Cc2ccccc2CN1S(=O)(=O)c1ccccc1F (centres undefined),1% (inactive)
8,O=C(c1ccco1)N1CCN(S(=O)(=O)c2ccc(Oc3ccccc3)cc2)CC1,0% (inactive)
9,COC(=O)c1cccc(S(=O)(=O)N2CCC(C)CC2)c1,3% (inactive)
10,C[C@@H]1C[C@H](O)c2cc(Cl)ccc2N1,8% (inactive)
11,Cn1nc(C(C)(C)C)cc1C(=O)NCc1ccc(N2CCCC2=O)cc1,0% (inactive)
12,CCOc1ccccc1C(=O)Nn1c(C2CCC2)nc2ccccc2c1=O,0% (inactive)
13,O=C(C1CCN(S(=O)(=O)N2CCC3(CC2)OCCO3)CC1)N1CCOCC1,0% (inactive)
14,COC(=O)Cn1c(CCS(=O)(=O)c2ccc(C)cc2)nc2ccccc21,1% (inactive)
15,CCCSc1nc2c(cnn2-c2ccc(Cl)cc2)c(=O)[nH]1,0% (inactive)
16,CNC(=O)c1c(O)c2cccc3c2n(c1=O)CC3,1% (inactive)
17,CS(=O)(=O)N1CCC(C(=O)NCCC2=CCCCC2)CC1,6% (inactive)
18,CC(C)(C)OC(=O)N1CCC(C(=O)N[C@H](Cc2ccccc2)C(=O)O)CC1,0% (inactive)
19,Cc1noc(C)c1S(=O)(=O)N1CCCC(C(=O)NCCc2ccc(Cl)cc2)C1 (centres undefined),3% (inactive)
20,O=C(NCc1cccs1)C(Cc1ccccc1)n1cccc1 (centres undefined),0% (inactive)

row,Structure (SMILES),inhibition
1,COc1ccc(OC)c(NC(=O)CCNS(=O)(=O)c2cccs2)c1,0% (inactive)
2,COc1ccc(C2c3c(-c4ccccc4O)n[nH]c3C(=O)N2CCc2ccc(OC)c(OC)c2)cc1 (centres undefined),0% (inactive)
3,CC(C)OC(=O)CN1C(=O)C(C)(C)Oc2ccc(C(=O)NC3CC3)cc21,0% (inactive)
4,COc1ccc(-n2nnnc2SCC(=O)c2ccc(O)c(O)c2)cc1,0% (inactive)
5,O=C(c1cc2nc(-c3ccco3)cc(C(F)(F)F)n2n1)N1CCN(c2ccccn2)CC1,6% (inactive)
6,COc1ccc(NC(=O)c2oc3ccccc3c2NC(=O)c2ccco2)cc1,0% (inactive)
7,Cc1cc(O)c(C(C)C)cc1N=C1CSC(=O)N1,0% (inactive)
8,C=CCn1c(-c2ccccc2)c[nH]c1=S,0% (inactive)
9,O=C(CCn1c(=O)c2ccccc2n(CC(=O)NCCC2=CCCCC2)c1=O)NCc1ccco1,4% (inactive)
10,O=C(CCn1c(=O)c2sccc2n(CC(=O)NCc2ccco2)c1=O)NCc1ccccc1,3% (inactive)
11,CCOC(=O)Cn1nnnc1CN(Cc1ccc(OC)cc1)Cc1cc2cc(C)ccc2[nH]c1=O,1% (inactive)
12,Cc1[nH]nc2c1C(=O)CCC2,0% (inactive)
13,O=C(c1ccccc1)c1ccc2nc[nH]c2c1,0% (inactive)
14,CC1(C)O[C@@H]2C[C@H]3[C@@H]4C[C@H](F)C5=CC(=O)C=C[C@]5(C)[C@@]4(F)[C@@H](O)C[C@]3(C)[C@]2(C(=O)CO)O1,1% (inactive)
15,COc1cccc(OC)c1C(=O)n1nc(C)cc1C,6% (inactive)
16,CC(=O)NCCc1ccc(S(=O)(=O)NCc2ccc3c(c2)OCO3)cc1,0% (inactive)
17,COc1cc(N=c2ssnc2Cl)cc(OC)c1,1% (inactive)
18,O=C1C2C3C=CC(C3=C3CCCCC3)C2C(=O)N1c1ccccc1 (centres undefined),0% (inactive)
19,CS(=O)(=O)c1ncc(Cl)c(C(=O)Nc2ccc(N3CCOCC3)cc2)n1,2% (inactive)
